Data: PubChem BioAssay
Activity calls are given as the source filed them. Unless noted, no rule for the calls is given here.

Columns and labels:
[1] = HepG2 liver cancer cell viability effects, profiling panel, resazurin fluorescence, 24 h, PK04 Diversity Set (AID 1172); settings: higher = more signal
[2] = basal S. cerevisiae growth modulation, no modifier, primary screen, OD600, strain BY4716, 24 h, basal condition (AID 1173); settings: OD600, 24 h, higher = more signal, called active from +8 up or from −8 down
[3] = MM1S myeloma cell viability, profiling panel, resazurin fluorescence, basal, 24 h, PK04 Diversity Set (AID 1174); settings: higher = more signal, called active from +8 up or from −8 down;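 also: MM1S multiple myeloma cell line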
[4] = target: Dihydroorotate dehydrogenase (quinone), mitochondrial (Plasmodium falciparum (isolate 3D7)) (UniProt Q08210); experiment: PfDHODH enzyme inhibitors, primary screen, biochemical, C-terminal His tag, absorbance 600 nm (AID 1175); settings: DCIP absorbance 600 nm, higher = more signal, called active from +8 up or from −8 down;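 also: recombinant parasite enzyme with a five histidine tag at its C terminus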
Sequence of Dihydroorotate dehydrogenase (quinone), mitochondrial (Plasmodium falciparum (isolate 3D7)) (Q08210 whole entry, looked up): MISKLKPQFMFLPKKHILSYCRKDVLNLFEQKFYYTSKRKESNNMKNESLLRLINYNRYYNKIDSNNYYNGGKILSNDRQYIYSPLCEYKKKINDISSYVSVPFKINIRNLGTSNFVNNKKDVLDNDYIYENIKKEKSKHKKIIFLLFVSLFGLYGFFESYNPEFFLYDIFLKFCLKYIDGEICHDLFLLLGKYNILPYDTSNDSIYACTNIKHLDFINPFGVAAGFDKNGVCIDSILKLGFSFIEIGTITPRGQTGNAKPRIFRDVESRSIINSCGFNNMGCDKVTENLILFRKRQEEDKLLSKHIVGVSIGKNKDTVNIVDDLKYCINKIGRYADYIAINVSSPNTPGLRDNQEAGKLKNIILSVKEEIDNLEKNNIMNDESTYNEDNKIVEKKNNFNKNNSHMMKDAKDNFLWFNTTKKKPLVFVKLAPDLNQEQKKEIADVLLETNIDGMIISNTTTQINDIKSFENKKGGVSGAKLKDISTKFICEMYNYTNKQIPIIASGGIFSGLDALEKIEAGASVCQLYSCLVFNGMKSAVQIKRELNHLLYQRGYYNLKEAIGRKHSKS

[5] = P. aeruginosa biofilm formation inhibitors, primary screen, strain PAO1, LB-PBS medium, absorbance 600 nm (AID 1176); settings: P. aeruginosa PAO1 growth/biofilm, A600, 12 h; higher = more signal
[6] = S. cerevisiae RM11-1a growth modifiers, primary screen, strain RM11-1a, OD600, basal, 24 h (AID 1177); settings: OD600, 24 h, higher = more signal, called active from +8 up or from −8 down;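 also: cultures grown under basal conditions with no added stressor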
[7] = E. coli acrAB mutant growth effects, primary screen, E. coli filamentation inducers, strain DRC39, OD650, 24 h (AID 1178); settings: higher = more signal, called active from +8 up or from −8 down;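 also: growth measured as culture turbidity by optical density at 650 nm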
[8] = E. coli acrAB mutant growth effects, primary screen, E. coli filamentation inducers, strain DRC39, OD650, 48 h (AID 1179);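 also: screen aims at cell division blockers that make cells filament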; settings: E. coli DRC39 delta-acrAB growth, higher = more signal, called active from +8 up or from −8 down
[9] = RPMI8226 myeloma cell viability, profiling panel, resazurin fluorescence, basal, 24 h, PK04 Diversity Set (AID 1180); settings: higher = more signal;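 also: RPMI8826 multiple myeloma cell line at 5000 cells per well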
[10] = target: E3 ubiquitin-protein ligase XIAP (Homo sapiens) (UniProt P98170); experiment: XIAP binders, primary screen, biophysical, small-molecule microarray, fluorescence 635 nm (AID 1181); settings: small-molecule microarray binding, higher = more signal;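 also: score merges 667 nm emission and signal to noise over triplicate slides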
Sequence of E3 ubiquitin-protein ligase XIAP (Homo sapiens) (P98170 whole entry, looked up): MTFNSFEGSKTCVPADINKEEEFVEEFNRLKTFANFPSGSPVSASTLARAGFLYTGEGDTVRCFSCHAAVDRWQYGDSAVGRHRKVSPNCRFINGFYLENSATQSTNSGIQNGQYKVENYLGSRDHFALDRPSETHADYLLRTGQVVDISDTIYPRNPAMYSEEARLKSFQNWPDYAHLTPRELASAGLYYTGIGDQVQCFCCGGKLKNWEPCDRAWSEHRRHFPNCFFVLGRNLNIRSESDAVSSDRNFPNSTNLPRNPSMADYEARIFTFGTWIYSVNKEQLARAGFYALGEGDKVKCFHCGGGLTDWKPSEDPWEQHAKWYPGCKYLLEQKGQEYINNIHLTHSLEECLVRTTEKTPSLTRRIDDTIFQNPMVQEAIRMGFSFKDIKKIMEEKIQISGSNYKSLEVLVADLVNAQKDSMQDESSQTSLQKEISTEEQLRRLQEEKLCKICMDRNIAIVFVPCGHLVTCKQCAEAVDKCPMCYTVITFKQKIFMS

[11] = system: XIP peptide (Xip251-270) binding; experiment: small-molecule binders of XIP peptide, primary screen, biochemical, small-molecule microarray, fluorescence 635/667 nm, 0.1 µg/mL protein (AID 1182); settings: fluorescent protein binding, 635 nm, higher = more signal, called active from +8 up or from −8 down
XIP peptide (Xip251-270) = experiment: small-molecule binders of XIP peptide, primary screen, biochemical, small-molecule microarray, fluorescence 635/667 nm, 0.5 µg/mL protein (AID 1183); settings: small-molecule microarray binding, fluorescence 635 nm; higher = more signal
[12] = Plasmodium falciparum growth inhibition, primary screen, strain 3D7, DAPI fluorescence, 100 nL (AID 1184);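 also: parasites grown inside human red blood cells in medium with human serum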; settings: P. falciparum 3D7 growth, 3 d, higher = more signal
[13] = target: Homeobox protein Hox-A13 (Mus musculus) (UniProt Q62424); experiment: inhibitors of HoxA13-DNA binding, primary screen, biochemical, fluorescence polarization, labeled oligonucleotide (AID 1185); settings: 15 min, higher = more signal, called active from +8 up or from −8 down
Sequence of Homeobox protein Hox-A13 (Mus musculus) (Q62424 whole entry, looked up): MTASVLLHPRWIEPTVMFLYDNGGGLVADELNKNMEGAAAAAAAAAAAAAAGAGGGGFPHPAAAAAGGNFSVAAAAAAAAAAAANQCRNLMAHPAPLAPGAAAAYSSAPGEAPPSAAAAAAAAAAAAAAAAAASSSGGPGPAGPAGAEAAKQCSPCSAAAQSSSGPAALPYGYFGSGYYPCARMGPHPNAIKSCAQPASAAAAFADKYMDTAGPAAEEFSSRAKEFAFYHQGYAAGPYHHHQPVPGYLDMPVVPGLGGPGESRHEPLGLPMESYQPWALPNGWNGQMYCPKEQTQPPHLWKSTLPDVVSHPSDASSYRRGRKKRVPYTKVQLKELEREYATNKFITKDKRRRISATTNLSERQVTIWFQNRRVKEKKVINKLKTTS

[14] = inhibitors of hydroxyurea-induced Chk1 phosphorylation, primary screen, imaging, HeLa, phospho-Chk1 antibody, percent positive cells (AID 1186); settings: hydroxyurea-induced phospho-Chk1 immunofluorescence imaging, higher = more signal
[15] = inhibitors of hydroxyurea-induced Chk1 phosphorylation, primary screen, imaging, HeLa, phospho-Chk1 nuclear intensity (AID 1187); settings: hydroxyurea-induced phospho-Chk1 immunofluorescence imaging, higher = more signal

Row | SMILES | z-score [1] | z-score [2] | z-score [3] | composite z-score [4] | z-score [5] | z-score [6] | z-score [7] | z-score [8] | z-score [9] | composite z-score [10] | composite z-score [11] | composite z-score (XIP peptide (Xip251-270)) | z-score [12] | z-score [13] | z-score [14] | z-score [15]
1 | CCCC[C@@H]1C[C@H]1[C@@H](NC(=O)c1cccs1)c1ccc(-c2ccccc2)cc1 | 1.13 | 0.748 (inactive) | 0.921 (inactive) | -1.02 (inactive) | 1.03 (inactive) | 0.822 (inactive) | -0.409 (inactive) | -0.384 (inactive) | 0.661 | 0.416 | 0.217 (inactive) | -0.319 | 0.0576 | -1.5 (inactive) | 0.0111 (inactive) | 0.0204 (inactive)
2 | CC(C)CNC(=O)[C@@]1(Cc2ccccc2I)c2ccccc2C(=O)N(C2CCCCC2)[C@H]1c1ccc(CO)cc1 | -0.462 | 0.408 (inactive) | -0.424 (inactive) | 0.193 (inactive) | 0.348 (inactive) | -0.199 (inactive) | -0.113 (inactive) | -0.0397 (inactive) | -0.124 | -0.0789 | 2.15 (inactive) | 0.696 | -1.15 | -3.77 (inactive) | 0.145 (inactive) | -0.0021 (inactive)
3 | C=C(COC)C(=O)CC[C@@H](OC(C)=O)c1ccc(CO)o1 | -0.173 | 0.227 (inactive) | 0.145 (inactive) | -3.24 (inactive) | 0.838 (inactive) | -1.23 (inactive) | -0.216 (inactive) | -0.107 (inactive) | 0.0972 | 0.383 | 0.861 (inactive) | -0.0256 | 0.216 | -3.72 (inactive) | 0.293 (inactive) | 0.384 (inactive)
4 | C[N+](C)(C)CCCCNC(=O)[C@@H]1C[C@@H]2C(=O)N[C@@H](Cc3ccccc3)C(=O)N2[C@@H]1c1cccc(OCCO)c1 | -0.278 | -0.143 (inactive) | 0.548 (inactive) | -24.9 (active) | -0.226 (inactive) | 0.145 (inactive) | 0.994 (inactive) | 1.31 (inactive) | 0.0965 | -0.138 | 1.09 (inactive) | 0.645 | -0.421 | -2.57 (inactive) | 0.367 (inactive) | 0.276 (inactive)
5 | [N-]=[N+]=Nc1ccccc1[C@@H]1OC(c2ccc(OCCCO)cc2)=N[C@]1(CCS(=O)(=O)c1ccccc1)C(N)=O | 0.396 | -0.0185 (inactive) | -0.706 (inactive) | 0.796 (inactive) | -0.291 (inactive) | -0.0594 (inactive) | 0.326 (inactive) | -0.397 (inactive) | -0.699 | 0.0975 | 1 (inactive) | 0.629 | -2.04 | -4.11 (inactive) | -0.154 (inactive) | -0.0216 (inactive)
